# Publication PMC11006913
# Where a chain is given by its changes, count along the chain named.
# Columns and labels:
# Experiment in all cases: PBM; 200 nM protein, PBS
# Settings in all cases: dsDNA, one strand shown
# HOXB9 [1] = target: HOXB9 (Homo sapiens, UniProt P17482 171-250, T197M)
# HOXC9 [2] = target: HOXC9 (Homo sapiens, UniProt P31274 178-260, K195R)
# HOXA7 [3] = target: HOXA7 (Homo sapiens, UniProt P31268 116-202)
# HOXC10 [4] = target: HOXC10 (Homo sapiens, UniProt Q9NYD6 254-340)
# Chain of HOXC10 (Homo sapiens, UniProt Q9NYD6 254-340) (Q9NYD6 254-340): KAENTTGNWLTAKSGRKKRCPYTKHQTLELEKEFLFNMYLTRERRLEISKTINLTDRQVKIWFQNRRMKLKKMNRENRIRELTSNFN
# ALX4 [5] = target: ALX4 (Homo sapiens, UniProt Q9H161 200-286)
# Chain of ALX4 (Homo sapiens, UniProt Q9H161 200-286) (Q9H161 200-286): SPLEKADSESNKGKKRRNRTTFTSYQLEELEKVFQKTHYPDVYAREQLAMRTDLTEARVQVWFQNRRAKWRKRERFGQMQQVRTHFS
# PAX4 [6] = target: T1, PAX4 (Homo sapiens, UniProt O43316 9-242, R200K)
# T1 sequence: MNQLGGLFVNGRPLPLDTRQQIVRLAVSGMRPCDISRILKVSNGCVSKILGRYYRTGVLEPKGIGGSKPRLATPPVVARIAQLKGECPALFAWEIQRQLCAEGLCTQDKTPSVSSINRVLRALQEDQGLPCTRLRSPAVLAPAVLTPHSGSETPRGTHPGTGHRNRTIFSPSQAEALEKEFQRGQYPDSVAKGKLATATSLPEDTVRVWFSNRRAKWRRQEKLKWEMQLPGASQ
# PRRX1 [7] = target: PRRX1 (Homo sapiens, UniProt P54821 80-166, F113S)
# Chain of PRRX1 (Homo sapiens, UniProt P54821 80-166, F113S) (P54821 80-166 F113S): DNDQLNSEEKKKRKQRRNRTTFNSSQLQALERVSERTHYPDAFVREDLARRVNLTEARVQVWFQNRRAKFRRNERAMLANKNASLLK
# PAX4 [8] = target: T2, PAX4 (Homo sapiens, UniProt O43316 9-242)
# T2 sequence: T1 sequence with K192R
# HOXB6 [9] = target: HOXB6 (Homo sapiens, UniProt P17509 132-218, K202E)
# Chain of HOXB6 (Homo sapiens, UniProt P17509 132-218, K202E) (P17509 132-218 K202E): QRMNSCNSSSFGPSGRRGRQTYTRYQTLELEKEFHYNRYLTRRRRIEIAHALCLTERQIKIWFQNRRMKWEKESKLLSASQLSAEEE
# ALX4 [10] = target: ALX4 (Homo sapiens, UniProt Q9H161 200-286, Q225E)
# Chain of ALX4 (Homo sapiens, UniProt Q9H161 200-286, Q225E) (Q9H161 200-286 Q225E): as the sequence (Q9H161 200-286) above, with Q26E counted along it
# HOXA4 [11] = target: HOXA4 (Homo sapiens, UniProt Q00056 201-287, R217L)
# Chain of HOXA4 (Homo sapiens, UniProt Q00056 201-287, R217L) (Q00056 201-287 R217L): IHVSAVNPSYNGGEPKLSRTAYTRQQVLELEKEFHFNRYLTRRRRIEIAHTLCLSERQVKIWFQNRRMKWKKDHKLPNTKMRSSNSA
# HOXB4 = HOXB4 (Homo sapiens, UniProt P17483 148-234, V174I)
# Chain of HOXB4 (P17483 148-234 V174I): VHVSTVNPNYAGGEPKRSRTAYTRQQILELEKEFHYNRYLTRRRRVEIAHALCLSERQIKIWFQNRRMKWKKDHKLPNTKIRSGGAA
# ALX1 [12] = target: ALX1 (Homo sapiens, UniProt Q15699 118-204, L144V)
# Chain of ALX1 (Homo sapiens, UniProt Q15699 118-204, L144V) (Q15699 118-204 L144V): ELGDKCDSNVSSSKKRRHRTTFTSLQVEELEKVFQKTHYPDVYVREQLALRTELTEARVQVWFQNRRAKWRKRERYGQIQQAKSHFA
# ALX3 [13] = target: ALX3 (Homo sapiens, UniProt O95076 139-225, N203Q)
# Chain of ALX3 (Homo sapiens, UniProt O95076 139-225, N203Q) (O95076 139-225 N203Q): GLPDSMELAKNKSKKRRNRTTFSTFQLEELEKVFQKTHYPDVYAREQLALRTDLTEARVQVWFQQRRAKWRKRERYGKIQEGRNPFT
# HOXD13 = HOXD13 (Homo sapiens, UniProt P35453 263-343, T313R)
# Chain of HOXD13 (P35453 263-343 T313R): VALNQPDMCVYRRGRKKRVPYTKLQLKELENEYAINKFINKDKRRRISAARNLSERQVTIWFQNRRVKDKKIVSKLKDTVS
# PAX4 [14] = target: T3, PAX4 (Homo sapiens, UniProt O43316 9-242, R200Q)
# T3 sequence: T1 sequence with K192Q
# SHOX = SHOX (Homo sapiens, UniProt O15266 103-189, R173C)
# Chain of SHOX (O15266 103-189 R173C): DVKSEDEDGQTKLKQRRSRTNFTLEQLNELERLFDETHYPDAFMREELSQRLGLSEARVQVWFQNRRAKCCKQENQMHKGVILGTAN
# HOXC9 [15] = target: HOXC9 (Homo sapiens, UniProt P31274 178-260, R193K)
# Chain of HOXC9 (Homo sapiens, UniProt P31274 178-260, R193K) (P31274 178-260 R193K): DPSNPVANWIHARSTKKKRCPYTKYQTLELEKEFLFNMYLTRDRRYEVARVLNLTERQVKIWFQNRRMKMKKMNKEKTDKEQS
# ALX1 [16] = target: ALX1 (Homo sapiens, UniProt Q15699 118-204, L144R)
# Chain of ALX1 (Homo sapiens, UniProt Q15699 118-204, L144R) (Q15699 118-204 L144R): as the sequence (Q15699 118-204 L144V) above, with V27R counted along it
# PAX4 [17] = target: T4, PAX4 (Homo sapiens, UniProt O43316 9-242, F177V)
# T4 sequence: T1 sequence with F169V, K192R
# HOXC10 [18] = target: HOXC10 (Homo sapiens, UniProt Q9NYD6 254-340, K271E)
# Chain of HOXC10 (Homo sapiens, UniProt Q9NYD6 254-340, K271E) (Q9NYD6 254-340 K271E): as the sequence (Q9NYD6 254-340) above, with K18E counted along it
# ALX3 [19] = target: ALX3 (Homo sapiens, UniProt O95076 139-225)
# Chain of ALX3 (Homo sapiens, UniProt O95076 139-225) (O95076 139-225): as the sequence (O95076 139-225 N203Q) above, with Q65N counted along it
# PAX4 [20] = target: T5, PAX4 (Homo sapiens, UniProt O43316 9-242, F177Y)
# T5 sequence: T1 sequence with F169Y, K192R
# HESX1 [21] = target: HESX1 (Homo sapiens, UniProt Q9UBX0 95-180, R109Q)
# Chain of HESX1 (Homo sapiens, UniProt Q9UBX0 95-180, R109Q) (Q9UBX0 95-180 R109Q): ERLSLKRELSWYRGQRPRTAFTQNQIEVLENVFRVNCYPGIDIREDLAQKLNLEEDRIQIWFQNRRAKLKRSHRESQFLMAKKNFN
# ALX3 [22] = target: ALX3 (Homo sapiens, UniProt O95076 139-225, L168Q)
# Chain of ALX3 (Homo sapiens, UniProt O95076 139-225, L168Q) (O95076 139-225 L168Q): as the sequence (O95076 139-225 N203Q) above, with L30Q, Q65N counted along it
# HESX1 [23] = target: HESX1 (Homo sapiens, UniProt Q9UBX0 95-180, P111T)
# Chain of HESX1 (Homo sapiens, UniProt Q9UBX0 95-180, P111T) (Q9UBX0 95-180 P111T): as the sequence (Q9UBX0 95-180 R109Q) above, with Q15R, P17T counted along it
# HOXB9 [24] = target: HOXB9 (Homo sapiens, UniProt P17482 171-250, R186Q)
# Chain of HOXB9 (Homo sapiens, UniProt P17482 171-250, R186Q) (P17482 171-250 R186Q): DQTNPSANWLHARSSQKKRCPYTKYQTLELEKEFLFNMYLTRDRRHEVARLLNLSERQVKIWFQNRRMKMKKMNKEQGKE
# HOXC9 [25] = target: HOXC9 (Homo sapiens, UniProt P31274 178-260, R222W)
# Chain of HOXC9 (Homo sapiens, UniProt P31274 178-260, R222W) (P31274 178-260 R222W): as the sequence (P31274 178-260 R193K) above, with K16R, R45W counted along it
# ALX3 [26] = target: ALX3 (Homo sapiens, UniProt O95076 139-225, L168V)
# Chain of ALX3 (Homo sapiens, UniProt O95076 139-225, L168V) (O95076 139-225 L168V): as the sequence (O95076 139-225 N203Q) above, with L30V, Q65N counted along it
# HESX1 [27] = target: HESX1 (Homo sapiens, UniProt Q9UBX0 95-180, F115L)
# Chain of HESX1 (Homo sapiens, UniProt Q9UBX0 95-180, F115L) (Q9UBX0 95-180 F115L): as the sequence (Q9UBX0 95-180 R109Q) above, with Q15R, F21L counted along it
# VAX1 = VAX1 (Homo sapiens, UniProt Q5SQQ9 86-172, T142I)
# Chain of VAX1 (Q5SQQ9 86-172 T142I): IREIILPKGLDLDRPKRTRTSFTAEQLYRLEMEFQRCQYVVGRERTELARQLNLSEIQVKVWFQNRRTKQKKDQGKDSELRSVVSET
# PAX4 [28] = target: T6, PAX4 (Homo sapiens, UniProt O43316 9-242, R227W)
# T6 sequence: T1 sequence with K192R, R219W
# HOXA7 [29] = target: HOXA7 (Homo sapiens, UniProt P31268 116-202, W177C)
# Chain of HOXA7 (Homo sapiens, UniProt P31268 116-202, W177C) (P31268 116-202 W177C): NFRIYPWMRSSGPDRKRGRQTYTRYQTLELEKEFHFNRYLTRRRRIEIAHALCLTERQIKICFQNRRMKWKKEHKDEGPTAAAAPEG
# HOXA4 [30] = target: HOXA4 (Homo sapiens, UniProt Q00056 201-287, W262F)
# Chain of HOXA4 (Homo sapiens, UniProt Q00056 201-287, W262F) (Q00056 201-287 W262F): as the sequence (Q00056 201-287 R217L) above, with L17R, W62F counted along it
# ALX3 [31] = target: ALX3 (Homo sapiens, UniProt O95076 139-225, N203S)
# Chain of ALX3 (Homo sapiens, UniProt O95076 139-225, N203S) (O95076 139-225 N203S): as the sequence (O95076 139-225 N203Q) above, with Q65S counted along it
# PRRX1 [32] = target: PRRX1 (Homo sapiens, UniProt P54821 80-166)
# Chain of PRRX1 (Homo sapiens, UniProt P54821 80-166) (P54821 80-166): as the sequence (P54821 80-166 F113S) above, with S34F counted along it
# HOXB6 [33] = target: HOXB6 (Homo sapiens, UniProt P17509 132-218)
# Chain of HOXB6 (Homo sapiens, UniProt P17509 132-218) (P17509 132-218): as the sequence (P17509 132-218 K202E) above, with E71K counted along it
# HOXA4 [34] = target: HOXA4 (Homo sapiens, UniProt Q00056 201-287, W262R)
# Chain of HOXA4 (Homo sapiens, UniProt Q00056 201-287, W262R) (Q00056 201-287 W262R): as the sequence (Q00056 201-287 R217L) above, with L17R, W62R counted along it
# HOXB9 [35] = target: HOXB9 (Homo sapiens, UniProt P17482 171-250)
# Chain of HOXB9 (Homo sapiens, UniProt P17482 171-250) (P17482 171-250): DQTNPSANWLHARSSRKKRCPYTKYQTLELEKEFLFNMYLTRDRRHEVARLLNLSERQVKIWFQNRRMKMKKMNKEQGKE
# HOXC9 [36] = target: HOXC9 (Homo sapiens, UniProt P31274 178-260)
# Chain of HOXC9 (Homo sapiens, UniProt P31274 178-260) (P31274 178-260): as the sequence (P31274 178-260 R193K) above, with K16R counted along it
# HOXA4 [37] = target: HOXA4 (Homo sapiens, UniProt Q00056 201-287)
# Chain of HOXA4 (Homo sapiens, UniProt Q00056 201-287) (Q00056 201-287): as the sequence (Q00056 201-287 R217L) above, with L17R counted along it
# Chain of HOXC9 (Homo sapiens, UniProt P31274 178-260, K195R) (P31274 178-260 K195R): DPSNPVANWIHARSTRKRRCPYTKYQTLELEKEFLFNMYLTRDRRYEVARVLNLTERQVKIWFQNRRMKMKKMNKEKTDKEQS
# Chain of HOXB9 (Homo sapiens, UniProt P17482 171-250, T197M) (P17482 171-250 T197M): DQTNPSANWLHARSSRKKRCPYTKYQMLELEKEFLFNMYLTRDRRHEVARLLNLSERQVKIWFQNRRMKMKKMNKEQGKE
# Chain of HOXA7 (Homo sapiens, UniProt P31268 116-202) (P31268 116-202): as the sequence (P31268 116-202 W177C) above, with C62W counted along it
sequence,measurement,setting,value
ATTAATAA,binding signal,HOXB9 [1],"10.1 upbm affinity estimate (log intensity, higher = more binding, comparable within an allelic series)"
same,binding signal,HOXC9 [2],"12.6 upbm affinity estimate (log intensity, higher = more binding, comparable within an allelic series)"
same,binding signal,HOXA7 [3],"11.2 upbm affinity estimate (log intensity, higher = more binding, comparable within an allelic series)"
same,binding signal,HOXC10 [4],"12.2 upbm affinity estimate (log intensity, higher = more binding, comparable within an allelic series)"
same,binding signal,ALX4 [5],"13.5 upbm affinity estimate (log intensity, higher = more binding, comparable within an allelic series)"
same,binding signal,PAX4 [6],"11.7 upbm affinity estimate (log intensity, higher = more binding, comparable within an allelic series)"
same,binding signal,PRRX1 [7],"11.2 upbm affinity estimate (log intensity, higher = more binding, comparable within an allelic series)"
same,binding signal,PAX4 [8],"12.1 upbm affinity estimate (log intensity, higher = more binding, comparable within an allelic series)"
same,binding signal,HOXB6 [9],"10.1 upbm affinity estimate (log intensity, higher = more binding, comparable within an allelic series)"
same,binding signal,ALX4 [10],"12.8 upbm affinity estimate (log intensity, higher = more binding, comparable within an allelic series)"
same,binding signal,HOXA4 [11],"12 upbm affinity estimate (log intensity, higher = more binding, comparable within an allelic series)"
same,binding signal,HOXB4,"13.6 upbm affinity estimate (log intensity, higher = more binding, comparable within an allelic series)"
same,binding signal,ALX1 [12],"11.4 upbm affinity estimate (log intensity, higher = more binding, comparable within an allelic series)"
same,binding signal,ALX3 [13],"8.66 upbm affinity estimate (log intensity, higher = more binding, comparable within an allelic series)"
same,binding signal,HOXD13,"10.8 upbm affinity estimate (log intensity, higher = more binding, comparable within an allelic series)"
same,binding signal,PAX4 [14],"11.9 upbm affinity estimate (log intensity, higher = more binding, comparable within an allelic series)"
same,binding signal,SHOX,"9.26 upbm affinity estimate (log intensity, higher = more binding, comparable within an allelic series)"
same,binding signal,HOXC9 [15],"12.5 upbm affinity estimate (log intensity, higher = more binding, comparable within an allelic series)"
same,binding signal,ALX1 [16],"11.2 upbm affinity estimate (log intensity, higher = more binding, comparable within an allelic series)"
same,binding signal,PAX4 [17],"10.7 upbm affinity estimate (log intensity, higher = more binding, comparable within an allelic series)"
same,binding signal,HOXC10 [18],"11.8 upbm affinity estimate (log intensity, higher = more binding, comparable within an allelic series)"
same,binding signal,ALX3 [19],"12.2 upbm affinity estimate (log intensity, higher = more binding, comparable within an allelic series)"
same,binding signal,PAX4 [20],"11 upbm affinity estimate (log intensity, higher = more binding, comparable within an allelic series)"
same,binding signal,HESX1 [21],"8.97 upbm affinity estimate (log intensity, higher = more binding, comparable within an allelic series)"
same,binding signal,ALX3 [22],"10.2 upbm affinity estimate (log intensity, higher = more binding, comparable within an allelic series)"
same,binding signal,HESX1 [23],"10.2 upbm affinity estimate (log intensity, higher = more binding, comparable within an allelic series)"
same,binding signal,HOXB9 [24],"11.4 upbm affinity estimate (log intensity, higher = more binding, comparable within an allelic series)"
same,binding signal,HOXC9 [25],"11.2 upbm affinity estimate (log intensity, higher = more binding, comparable within an allelic series)"
same,binding signal,ALX3 [26],"9.99 upbm affinity estimate (log intensity, higher = more binding, comparable within an allelic series)"
same,binding signal,HESX1 [27],"8.16 upbm affinity estimate (log intensity, higher = more binding, comparable within an allelic series)"
same,binding signal,VAX1,"12.3 upbm affinity estimate (log intensity, higher = more binding, comparable within an allelic series)"
same,binding signal,PAX4 [28],"11 upbm affinity estimate (log intensity, higher = more binding, comparable within an allelic series)"
same,binding signal,HOXA7 [29],"9.01 upbm affinity estimate (log intensity, higher = more binding, comparable within an allelic series)"
same,binding signal,HOXA4 [30],"11.4 upbm affinity estimate (log intensity, higher = more binding, comparable within an allelic series)"
same,binding signal,ALX3 [31],"8.71 upbm affinity estimate (log intensity, higher = more binding, comparable within an allelic series)"
same,binding signal,PRRX1 [32],"13.2 upbm affinity estimate (log intensity, higher = more binding, comparable within an allelic series)"
same,binding signal,HOXB6 [33],"11.7 upbm affinity estimate (log intensity, higher = more binding, comparable within an allelic series)"
GGGATCCC,binding signal,HOXB9 [1],"8.56 upbm affinity estimate (log intensity, higher = more binding, comparable within an allelic series)"
same,binding signal,HOXA4 [34],"9.85 upbm affinity estimate (log intensity, higher = more binding, comparable within an allelic series)"
same,binding signal,HOXC9 [2],"9.54 upbm affinity estimate (log intensity, higher = more binding, comparable within an allelic series)"
same,binding signal,HOXB6 [9],"9.02 upbm affinity estimate (log intensity, higher = more binding, comparable within an allelic series)"
same,binding signal,HOXA4 [11],"9.68 upbm affinity estimate (log intensity, higher = more binding, comparable within an allelic series)"
same,binding signal,HOXB9 [35],"8.21 upbm affinity estimate (log intensity, higher = more binding, comparable within an allelic series)"
same,binding signal,HOXC9 [36],"9.51 upbm affinity estimate (log intensity, higher = more binding, comparable within an allelic series)"
same,binding signal,HOXC9 [15],"9.56 upbm affinity estimate (log intensity, higher = more binding, comparable within an allelic series)"
same,binding signal,HOXA4 [37],"9.71 upbm affinity estimate (log intensity, higher = more binding, comparable within an allelic series)"
same,binding signal,HOXB9 [24],"8.25 upbm affinity estimate (log intensity, higher = more binding, comparable within an allelic series)"
same,binding signal,HOXC9 [25],"9.68 upbm affinity estimate (log intensity, higher = more binding, comparable within an allelic series)"
same,binding signal,HOXA4 [30],"9.89 upbm affinity estimate (log intensity, higher = more binding, comparable within an allelic series)"
same,binding signal,HOXB6 [33],"9.02 upbm affinity estimate (log intensity, higher = more binding, comparable within an allelic series)"
